Assay outcomes from PubChem.
E coli growth-1 = E. coli V3065 growth inhibition, primary screen, counter-screen for AddAB inhibitor project, absorbance, OD600 | 18 h | inhibition, % at 11.9 µM | actives 0.27% (n = 330,000) | AID 449728, 2010;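 active means inhibition above the campaign's mean inhibition across all tested compounds plus 3 SD, cut at about 9.9% in these data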;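 further: uninfected addAB+ strain grown without phage in ampicillin broth; 0% = DMSO wells and 100% = ciprofloxacin 0.95 µg/ml wells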
Tat transport = E. coli Tat export inhibitors, primary screen, MC4100, TorA-mCherry reporter, fluorescence, single point. inhibition, % at 10 µM. actives 0.036% (n = 340,000);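 active means mean replicate inhibition at least 50% and at least half of replicates individually reaching 50%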;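 further: exported cargo escapes ClpAP degradation while cytoplasmic cargo is degraded and loses fluorescence; 0% = median of neutral control wells and 100% = median of NaSCN control wells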
AddAB inh = growth inhibition of E. coli expressing H. pylori AddAB, primary screen, AddAB inhibitor project, absorbance; inhibition, % at 11.9 µM; actives 0.29% (n = 330,000); AID 435030, 2010; in the data active means inhibition above about 12%;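 further: 0% = vehicle wells of infected cells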
E coli growth-2 = E. coli growth inhibition, primary screen, OD600; actives 0.21% (n = 330,000); AID 1053175, 2014; OD600 absorbance (concentration not given with the values); Escherichia coli growth, 23 h; hits give low values;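 active means OD600 absorbance below the run mean of sample wells minus 3.6 SD, in any replicate, cut at about 0.56 in these data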
phage Ecoli inh = growth loss of phage-infected E. coli, primary screen, RecBCD inhibitor project, absorbance, with phage, HTS | inhibition, % at 11.9 µM | actives 0.26% (n = 360,000); in the data active means inhibition above about 11%
AddAB confirm = growth loss of phage-infected E. coli expressing H. pylori AddAB, confirmation, AddAB inhibitor project, absorbance, E. coli V3065, T4 phage, triplicate; shares compounds with AddAB inh; OD; T4 phage with gene 2 nonsense mutations; inhibition, % at 11.9 µM; actives 64% (n = 880); AID 488942, 2010;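 active means mean inhibition above a set limit taken from the earlier primary screen, cut at about 13% in these data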;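 further: higher means less bacterial growth since AddAB block lets phage replicate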
RecBCD counter = growth loss of RecBCD+ E. coli with mutant T4 phage, counter-screen for AddAB inhibitor project, absorbance, V66 E. coli; shares compounds with AddAB inh; OD growth; inhibition, % at 11.9 µM; actives 73% (n = 880); AID 488955, 2010;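 active means mean inhibition above the mean of solvent-only control wells plus 3 SD, cut at about 4% in these data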;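 further: optical density read after an 18 h incubation at 37 °C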
bact viab count = bacterial viability inhibition counter-screen, confirmation, counter-screen for AddAB inhibitor project, absorbance | shares compounds with AddAB inh | absorbance (AddAB counterscreen) | inhibition, % at 11.9 µM | actives 35% (n = 880) | AID 488956, 2010; in the data active means inhibition above about 25%
* = called active by the depositor; / = no result given. Sampled rows, rich in hits. Any-hit rate of the full collection: about 0.5%.

SMILES	E coli growth-1	Tat transport	AddAB inh	E coli growth-2	phage Ecoli inh	AddAB confirm	RecBCD counter	bact viab count
CCCCC(=O)NC(c1ccc(OC)cc1)c1ccc2cccnc2c1O (stereo not drawn)	/	/	/	/	10	/	/	/
O=C(CNc1cccc2ccccc12)N/N=C/c1ccc([N+](=O)[O-])o1	3	-21	14*	/	3	35*	3	6
O=C1c2ccccc2C(=O)c2c(Nc3ccc(CCO)cc3)ccc(O)c21	-5	-4	-2	/	-1	/	/	/
O=C(Oc1c(Cl)cc(Cl)c2cccnc12)c1ccco1	48*	-30	50*	0.056*	61*	63*	60*	58*
COc1ccc(C)c2sc(=NC(=O)c3ccc(C(C)=O)cc3)n(C)c12	0	-7	3	0.66	2	/	/	/
COc1ccc(-c2nc(Cn3c(SCc4cccc(F)c4)nc4ccncc43)c(C)o2)cc1OC	83*	6	96*	0.72	0	-3	-1	-2
CC(=O)NN1C(=O)c2ccccc2NC1c1cccc([N+](=O)[O-])c1 (stereo not drawn)	0	4	1	0.66	2	/	/	/
CC(C)C(=O)N1CCN(c2ccc(NC(=O)c3ccc([N+](=O)[O-])o3)cc2)CC1	6	-2	13*	0.69	4	29*	3	8
COc1ccc(C=NNC(=O)CCSc2nc3ccccc3s2)cc1	/	/	/	0.71	/	/	/	/
COc1ccc(/C=C(\NC(=O)c2ccccc2)C(=O)NN=Cc2ccncc2)cc1	/	/	/	0.72	/	/	/	/
COc1ccccc1/C=C1\SC(=S)N(CCC(=O)NNC(=O)c2ccccc2O)C1=O	18*	0	20*	0.75	/	15*	19*	14
CCn1cc(C(=O)NCc2ccncc2)c(=O)c2cc(F)c(N3CCN(C(=O)c4ccco4)CC3)cc21	92*	/	98*	0.071*	3	99*	8.0*	88*
Cc1cccc(NC(=S)NNC(=O)c2ccc(O)cc2O)c1C	3	-1	3	0.71	5	/	/	/
O=C(NN=Cc1c[nH]c2ccccc12)c1cccc(Cl)c1	/	/	/	0.62	/	/	/	/
O=C(Oc1c(CN2CCOCC2)cc(Cl)c2cccnc12)c1ccccc1	-2	16	-3	0.68	3	/	/	/
CCOC(=O)C=CC1CCc2cccc(C)c2O1 (stereo not drawn)	/	/	/	0.65	/	/	/	/
Cc1ccc(-c2nnc(SCC(=O)NN=Cc3c(C)nn(-c4ccccc4)c3C)n2-c2ccc(C)cc2)cc1	/	/	/	0.68	/	/	/	/
Cc1ccccc1NC(=O)c1ccc([N+](=O)[O-])o1	11*	-9	24*	0.65	10	31*	6.7*	12
O=C(O)[C@H](O)[C@@H](O)C(=O)O	5	-3	25*	0.7	0	-2	0	0
CC(=O)Nc1ccc2nc(SCC(=O)Nc3ccc(N4CCOCC4)c(Cl)c3)sc2c1	-3	-6	2	0.67	3	/	/	/
CCOc1ccc(S(=O)(=O)n2cc(F)c(=O)[nH]c2=O)cc1[N+](=O)[O-]	17*	-1	24*	0.73	10	11	2	7
Nc1nc(SCc2ccccc2)c2[nH]cnc2n1	2	-2	0	0.67	2	/	/	/
CC(=NNC(N)=S)C12CC3CC(CC(C3)C1)C2	/	/	/	0.71	/	/	/	/
C#CCCOC(=O)N1C2=NC(C(=O)OC)=C(C(=O)OC)C3N(C)c4ccc(OC)cc4[C@]23CC1C(=O)OC (stereo partly drawn)	/	/	/	0.71	/	/	/	/
O=C(NN=Cc1ccc2c(c1)OCCO2)c1ccncc1	/	/	/	0.69	/	/	/	/
SMILES	E coli growth-1	Tat transport	AddAB inh	E coli growth-2	phage Ecoli inh	AddAB confirm	RecBCD counter	bact viab count
Fc1ccccc1-n1cn[nH]c1=S	53*	4	95*	0.65	3	1	-1	-1
O=S(=O)(NN=Cc1ccc(-c2ccccc2Cl)o1)c1ccccc1	/	/	/	0.68	/	/	/	/
COc1ccc(OCC(O)CNc2ccc(Br)cc2)cc1 (stereo not drawn)	9	-45	12*	0.58	11	13*	9.3*	10
CCCc1c(C)nc2ccc(OC)cc2c1SCCC(=O)O	-1	-5	15*	0.68	0	2	0	-2
COc1ccc(-n2c(Cc3cccn3C)nnc2SCC(=O)Nc2nc(C)cs2)cc1	9	27	15*	0.73	3	-1	-1	-2
CC(=NNC(=O)c1ccc(Cn2cc([N+](=O)[O-])cn2)o1)c1cccc(NC(=O)C(C)C)c1	/	/	/	0.66	/	/	/	/
Cn1nnnc1SCC1=C(C(=O)O)N2C(=O)[C@@H](NC(=O)[C@H](O)c3ccccc3)[C@H]2SC1	-1	-9	-2	/	/	/	/	/
COc1ccc(-c2nn(-c3ccccc3)cc2C=NNC(N)=S)cc1OC	/	/	/	0.67	/	/	/	/
O=S1(=O)Nc2c(ccc3cccnc23)-c2ccccc21	51*	21	51*	0.22*	/	45*	49*	46*
O=C1NCCCc2c1oc1ccc(O)cc21	98*	5	100*	0.71	2	-6	-1	-2
COc1cc2c(cc1OC)-c1nnc(C)n1C1(CCCC1)C2	11*	5	24*	0.72	3	2	1	1
Cc1cccc(-n2ncc3c(N4CCC5(CC4)OCCO5)ncnc32)c1	5	-4	32*	0.74	2	3	0	-1
O=C(Nc1ccccc1O)c1ccccc1O	13*	2	24*	0.48*	9	5	8.2*	-1
N/C(=N/OC(=O)c1ccc(Cl)cc1)c1ncc([N+](=O)[O-])s1	6	-10	19*	/	6	43*	1	1
CCOC(=O)/C=C/C(=O)OCC(=O)Nc1cccc(Cl)c1Cl	76*	-28	97*	0.65	4	-1	0	-4
CCCCC(=O)NC(c1ccc(OC)c(OC)c1)c1c(O)ccc2ccccc12 (stereo not drawn)	-1	4	1	0.65	/	/	/	/
CC(C)CC(=O)Nc1ccccc1N1CCN(C(=O)c2ccccc2)CC1	-1	-7	-3	0.74	0	/	/	/
Cc1cc(SCC(=O)N/N=C/c2ccc(O)c(O)c2O)c(C)cc1Br	18*	3	16*	/	17*	12	10*	1
CCCC(=O)NC(c1ccccc1OC)c1ccc2cccnc2c1O (stereo not drawn)	31*	-6	34*	0.57	/	30*	26*	24
Cc1cc(Cl)ccc1OCCCC(=O)NNC(=O)c1ccccc1O	8	2	17*	0.71	10	8	8.7*	8
CCn1cc(C(=O)O)c(=O)c2cc(F)c(N3CCN(C(=S)NC(=O)c4ccccc4Cl)CC3)cc21	84*	-1	98*	0.075*	10	102*	100*	102*
